PubChem BioAssay (NCATS)

These compounds were tested against Glucocorticoid receptor (Homo sapiens) (UniProt P04150) (assay: GR-GFP Redistribution (AID 450)). Details: U2OS GR-GFP nuclear translocation, laser cytometry, 2 h; series mostly up to 20.6 µM;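 active = compounds whose dose series gives a full or clear partial fitted curve of increased nuclear translocation; inconclusive = weak partial curve or effect only at the top dose; inactive = no dose-dependent translocation response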.
Potency is read from the fitted curve at half-maximal effect.

Sequence of Glucocorticoid receptor (Homo sapiens) (P04150 whole entry, looked up): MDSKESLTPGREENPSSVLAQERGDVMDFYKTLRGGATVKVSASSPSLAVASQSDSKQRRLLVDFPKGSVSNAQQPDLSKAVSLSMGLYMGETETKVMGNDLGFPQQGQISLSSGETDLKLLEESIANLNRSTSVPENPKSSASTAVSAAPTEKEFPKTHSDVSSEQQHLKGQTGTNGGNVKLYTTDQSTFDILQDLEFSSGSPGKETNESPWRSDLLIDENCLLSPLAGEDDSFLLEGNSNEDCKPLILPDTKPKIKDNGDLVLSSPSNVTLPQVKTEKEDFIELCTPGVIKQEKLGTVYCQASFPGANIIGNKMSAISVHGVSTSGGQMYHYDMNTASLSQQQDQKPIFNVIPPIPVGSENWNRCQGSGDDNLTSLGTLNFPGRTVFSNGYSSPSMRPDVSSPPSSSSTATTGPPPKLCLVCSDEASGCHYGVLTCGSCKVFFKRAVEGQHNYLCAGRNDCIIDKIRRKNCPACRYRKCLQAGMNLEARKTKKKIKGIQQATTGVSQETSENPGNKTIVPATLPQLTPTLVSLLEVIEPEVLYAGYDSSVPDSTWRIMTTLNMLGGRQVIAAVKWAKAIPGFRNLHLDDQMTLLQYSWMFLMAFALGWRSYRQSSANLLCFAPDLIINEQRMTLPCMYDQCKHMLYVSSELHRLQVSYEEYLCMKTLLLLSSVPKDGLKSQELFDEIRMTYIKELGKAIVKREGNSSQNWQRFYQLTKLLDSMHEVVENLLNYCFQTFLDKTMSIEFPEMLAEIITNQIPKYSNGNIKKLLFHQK

Potency, inactive:
CC(C)(C)C1=Nn2c(nnc2-c2ccco2)SC1 > 20.6 µM, CN1C(=O)c2c(sc3c2CCCC3)NC1c1ccccc1O (stereo not given) > 20.6 µM, CCN(CC)CCCN1C(=O)C(=O)/C(=C(/O)c2ccc(Cl)cc2)C1c1ccccn1 (stereo not given) > 20.6 µM, COc1ccc(OC)c(C2=Nn3c(nnc3C3CCCCC3)SC2)c1 > 20.6 µM, CC(=O)C1=C(NC(=O)c2ccccc2F)C[C@@H]2[C@H]1C2(C)C > 20.6 µM, CC(=O)Nc1ccc(Oc2ccc3nc(C)[nH]c3c2)cc1 > 20.6 µM, COc1cccc(OC)c1-c1nn2c(-c3ccccc3Cl)nnc2s1 > 20.6 µM, COc1cc(C2Nc3cccc4cccc(c34)N2)cc(OC)c1OC(C)=O > 20.6 µM, COc1cccc(/C(O)=C2\C(=O)C(=O)N(c3ccccn3)C2c2ccccc2OC)c1 (stereo not given) > 20.6 µM, CC12CN3CC(C)(CN(C1)C3c1ccc(Cl)cc1Cl)C2O (stereo not given) > 20.6 µM, COc1ccc(-c2ncncc2-c2csc(C)n2)c(O)c1 > 20.6 µM, COc1ccccc1N1CCN(C2CCN(C(=O)c3cccs3)CC2)CC1 > 20.6 µM, CSC1=C(C#N)C(C)CC(=O)N1 (stereo not given) > 20.6 µM, N#Cc1nc(-c2cccs2)oc1NCCc1ccccc1 > 20.6 µM, COC(=O)C(NC(=O)c1ccco1)(Nc1nc(C)cs1)C(F)(F)F (stereo not given) > 20.6 µM, CCOC(=O)CSc1nc(NC#N)nc(N(CC)CC)n1 > 20.6 µM, CCOc1nnnc2c1sc1nc(N3CCOCC3)c3c(c12)CC(C)(C)OC3 > 20.6 µM, C1CNCCNCCCNCCNC1 > 20.6 µM, Cc1ccc(C(=O)NCC(C)(C)O)cc1 > 20.6 µM, CCC(=O)O[C@@H]1CC(=O)O[C@H](C)CC=CC=C[C@@H](O)[C@H](C)C[C@H](CC=O)[C@H](O[C@H]2O[C@H](C)[C@@H](O[C@H]3C[C@@](C)(O)[C@@H](OC(=O)CC)[C@H](C)O3)[C@H](N(C)C)[C@H]2O)[C@H]1OC > 20.6 µM, C=CCNc1nc(-c2cccc(OC)c2O)nc2ccccc12 > 20.6 µM, O=C(CNC1=NCCC1)c1ccc2c(c1)OCCO2 > 20.6 µM, CCCC(=O)Nc1sc2c(c1C#N)CCCC2 > 20.6 µM, COc1ccc(C(=O)Nc2nc(N)n(-c3ccccc3)n2)cc1OC > 20.6 µM, COC(=O)c1ccc(Cn2c(O)c(N=O)c3ccccc32)o1 > 20.6 µM, C=CCn1c(-c2ccc(OC)c(OC)c2)n[nH]c1=S > 20.6 µM, CCOC(=O)C1CSc2[nH]c(=O)sc2C1c1ccccc1 (stereo not given) > 20.6 µM, COC(=O)CSc1nc(C)c(C(C)=O)cc1C#N > 20.6 µM, Cc1c(C(=O)O)c(=S)sn1CCOc1ccccc1 > 20.6 µM, Cn1ncc2c(Nc3ccccc3Br)ncnc21 > 20.6 µM, CCOC(=O)COn1c(=O)c(-c2ccc(OC)c(OC)c2)[n+]([O-])c2ccccc21 > 20.6 µM, CC(=O)c1cc2c(=O)c3ccccc3oc2nc1C > 20.6 µM, O=C(OCC#CCSc1nnc(-c2ccccc2)o1)c1cccs1 > 20.6 µM, O=C(NCC(F)(F)F)Nc1nnc(C(F)(F)F)s1 > 20.6 µM, CCCCOc1ccccc1P(=O)(O)CP(=O)(c1ccccc1)c1ccccc1 > 20.6 µM, Cc1cc(=O)oc(C)c1C(=O)NCC1CCCO1 (stereo not given) > 20.6 µM, CN1CCN(Cc2c(O)c(Cl)cc3c(-c4ccccc4)cc(=O)oc23)CC1 > 20.6 µM, COc1ccc(C(C)=O)cc1CSCCC(=O)O > 20.6 µM, O=C(c1coc(=O)c(Br)c1)N1CCOCC1 > 20.6 µM, COC(=O)CN(c1nc(C)cc(OC)n1)S(=O)(=O)c1ccccc1 > 20.6 µM
